These results are taken from the supplement of paper PMC11018630.

Where a name gives a salt, the structure may show the parent alone. ± gives the standard deviation of the averaged measurements.

The test system of the test is RDEB dermal fibroblasts EB119. Description: day of extracellular matrix detachment from plate (days); higher = delayed detachment (less fibrotic matrix). As to conditions: compound concentration: 10 uM.
For `CSc1ccc2c(c1)N(CCC1CCCCN1C)c1ccccc1S2` (centres undefined) [Thioridazine HCl], the “day of extracellular matrix detachment from plate” value (from here on “day”) stood at 39. `COCCCOc1ccnc(C[S+]([O-])c2nc3ccccc3[nH]2)c1C` (centres undefined) [Rebeprazole sodium]: the “day” value came to 25. On to `CNC(=O)[C@H](Cc1ccccc1)NC(=O)[C@H](CC(C)C)[C@H](CSc1cccs1)C(=O)NO` [Batimastat (BB-94)], for which the “day” value was determined as 18. With `OC(c1cc(C(F)(F)F)nc2c(C(F)(F)F)cccc12)C1CCCCN1` (centres undefined) [Mefloquine HCl], the “day” value amounted to 39.

On to `CCOC(=O)[C@H]1O[C@@H]1C(=O)N[C@@H](CC(C)C)C(=O)NCCC(C)C` [Aloxistatin], for which the “day” value came to 25. Consider `CCN(CC)CCCC(C)Nc1ccnc2cc(Cl)ccc12` (centres undefined) [Chloroquine Phosphate], for which the “day” value came out at 35.3 ± 1.1. As to `O=C(O)CCCCCCCC(=O)O` [Azelaic acid], the “day” value is 26.3 ± 1.1. With `CC(C)(CO)[C@@H](O)C(=O)NCCCO` [D panthenol], the “day” value amounted to 26 ± 1.4. Then `CN1CCC(COc2cnc(-c3cccc(Cn4nc(-c5cccc(C#N)c5)ccc4=O)c3)nc2)CC1`, with 15.5 ± 3.5. Turning to `CCCCCCCCc1ccc(CCC(N)(CO)CO)cc1` [Fingolimod (FTY720) HCl], the “day” value came out at 26 ± 1.4. With `C=CC[C@@H]1/C=C(\C)C[C@H](C)C[C@H](OC)[C@H]2O[C@@](O)(C(=O)C(=O)N3CCCC[C@H]3C(=O)O[C@H](/C(C)=C/[C@@H]3CC[C@@H](O)[C@H](OC)C3)[C@H](C)[C@@H](O)CC1=O)[C@H](C)C[C@@H]2OC` [Tacrolimus (FK506)], the “day” value worked out at 20.7 ± 1.1. For the molecule `CCN(CCO)CCCC(C)Nc1ccnc2cc(Cl)ccc12` (centres undefined) [Hydroxychloroquine Sulfate], the “day” value worked out at 32.

Turning to `O=C(O[C@H]1CN2CCC1CC2)N1CCc2ccccc2[C@@H]1c1ccccc1` [Solifenacin succinate], the “day” value stood at 33.3 ± 1.1.

Regarding `CCCN(CCC)C(=O)C1=Cc2ccc(-c3ccc(C(=O)N4CCCC4)cc3)cc2N=C(N)C1` [Motolimod (VTX-2337)], the “day” value was 26 ± 1.4. As to `C[N+](C)(CCOc1ccccc1)Cc1ccccc1.O=C([O-])c1cc2ccccc2cc1O` [Bephenium Hydroxynaphthoate], the “day” value was 26 ± 1.4. Consider `Nc1nc(NC2CC2)c2ncn([C@H]3C=C[C@@H](CO)C3)c2n1` [Abacavir sulfate], for which the “day” value came out at 27. As to `CC(C)[C@H]1C(=O)N[C@@H](CCCNC(=N)N)C(=O)NCC(=O)N[C@@H](CC(=O)O)C(=O)N[C@H](Cc2ccccc2)C(=O)N1C` [Cilengitide], the “day” value was 4. Consider `Cc1cc(/C=C/C#N)cc(C)c1Nc1ccnc(Nc2ccc(C#N)cc2)n1` [Rilpivirine], for which the “day” value came to 39. On to `O=C1C(O)=C([C@H]2CC[C@H](c3ccc(Cl)cc3)CC2)C(=O)c2ccccc21` [Atovaquone], for which the “day” value was determined as 26 ± 1.4.
